Hits are enriched below; roughly 28% of the tested compounds scored in any of these assays.
CYP2C9 act – CYP2C9 (human) activation; recombinant CYP2C9, luciferin-H conversion, luminescence; stronger effect = higher value; factor 1 = untreated enzyme, 0 = blocked; AID 1024; P11712; activation factor at 5 µM; 1.4% of 96,000 active;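 active = activation factor of 2 or more for CYP2C9 at a 5 µM dose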;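 note: 0 = sulfaphenazole-blocked wells and 1 = vehicle-only wells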
CYP2C19 inhib – human CYP2C19 inhibition; CYP2C19 Supersomes, luciferin-H EGE luminescence, 30 min; inhibition, % at 5 µM; 21% of 96,000 active; AID 778;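 active = CYP2C19 inhibition above a set limit at 5 µM in the primary screen, cut at about 50% in these data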;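 note: plate controls were negative control wells for no effect and 2.5 mM tranylcypromine positive control for full effect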
Target sequence (P33261 whole entry, looked up): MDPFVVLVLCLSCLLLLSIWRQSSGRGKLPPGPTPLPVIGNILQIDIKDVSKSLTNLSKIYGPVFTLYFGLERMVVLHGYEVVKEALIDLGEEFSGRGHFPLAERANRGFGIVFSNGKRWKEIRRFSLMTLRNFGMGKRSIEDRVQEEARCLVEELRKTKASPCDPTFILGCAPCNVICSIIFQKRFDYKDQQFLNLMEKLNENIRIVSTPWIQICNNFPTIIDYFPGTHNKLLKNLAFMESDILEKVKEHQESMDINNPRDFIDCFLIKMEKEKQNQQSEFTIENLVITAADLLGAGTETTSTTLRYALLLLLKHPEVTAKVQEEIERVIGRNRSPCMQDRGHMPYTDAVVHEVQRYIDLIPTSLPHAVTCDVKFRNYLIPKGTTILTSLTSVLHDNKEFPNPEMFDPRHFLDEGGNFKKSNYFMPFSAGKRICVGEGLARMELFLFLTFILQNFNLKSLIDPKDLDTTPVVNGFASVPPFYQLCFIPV
CYP2C9 inhib – human CYP2C9 inhibition; P11712; CYP2C9 Supersomes, luciferin-H conversion, luminescence; inhibition, % at 5 µM; 20% of 96,000 active; AID 777;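 active = blocking of liver enzyme CYP2C9 beyond about 50% at 5 µM, limit read from the data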
PLK1 PBD inh – Plk1 (human) PBD binding inhibition. P53350. Plk1 PBD phosphopeptide binding, fluorescence polarization. inhibition, %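 (tested at about 20 µM)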. 0.13% of 97,000 active. AID 693; in the data active = inhibition above about 34%, passing the limit was not always enough
CYP2C19 act – increases human CYP2C19 enzyme activity. P33261. recombinant CYP2C19, luciferin-H EGE luminescence; stronger effect = higher value; 0 = fully inhibited enzyme, 1 = untreated enzyme. activation factor at 5 µM. 96,000 tested, under 10 active. AID 1025;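 active = activation factor of at least 2 at 5 µM in the primary screen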;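 note: 0 = wells with 2.5 mM tranylcypromine and 1 = vehicle-only wells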
PLK1 kinase inh – blocks human PLK1 kinase activity; P53350; recombinant PLK1 kinase, TR-FRET peptide phosphorylation; inhibition, % at 10 µM; 0.53% of 97,000 active; AID 619;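 active = inhibition of 50% or more in the single-concentration screen; inactive = inhibition below 50%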;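 note: 0% = DMSO max control and 100% = H-89 dihydrochloride min control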
* = called active by the depositor; · = not tested or not shown.

SMILES | CYP2C9 act | CYP2C19 inhib | CYP2C9 inhib | PLK1 PBD inh | CYP2C19 act | PLK1 kinase inh
COC(=O)C(NS(C)(=O)=O)(c1c(C)[nH]c2ccccc12)C(F)(F)F (centres undefined) | 0.9 | 63.5* | 12.3 | 1.3 | 0.4 | -11.7
COCCOC(=O)C1=C(C)NC2=C(C(=O)CCC2)C1c1ccc2c(c1)OCO2 (centres undefined) | 0 | 83.5* | 95.7* | -25.6 | 0.2 | -20.3
CCC(=O)Nc1ccc(OC)cc1OC | 0.9 | -12.2 | 14.9 | 7.3 | 1.1 | -7.2
O=C(c1cccc(F)c1)N1CCN(C(=O)c2cc3ncc(Br)cn3n2)CC1 | 0.9 | 24.2 | 11.3 | 11.1 | 0.8 | 8.2
CCc1ccccc1NC(=O)CC(O)(C(=O)OC)C(F)(F)F (centres undefined) | 0.8 | 48.3 | 23.4 | -10.4 | 0.5 | 7.8
O=C(Nc1cccc(C(F)(F)F)c1)c1ccc(Cn2cc(Br)cn2)o1 | 0.3 | 84.7* | 68.7* | -4.2 | 0.2 | -0.3
CCOC(=O)C1CCN(S(=O)(=O)c2cccc(-c3cn4ccccc4n3)c2)CC1 | 0.6 | 32.3 | 37.8 | 20.0 | 0.7 | -5.4
CC(=O)Nc1ccc(S(=O)(=O)Nc2ccc(S(=O)(=O)N3CCCC3)cc2)cc1 | · | · | · | -3.3 | · | -7.5
Cc1ccc(C(=O)CC2(O)C(=O)N(CN3CCOCC3)c3ccccc32)cc1 (centres undefined) | 0.9 | 54.5* | 7.9 | -27.4 | 0.5 | -16.3
N#Cc1nc(COc2ccc(Cl)cc2)oc1N1CCCCCC1 | 0 | 89.1* | 97.0* | -15.7 | 0.1 | -8.7
COc1ccc(NS(=O)(=O)c2cc(OC)ccc2NC(=O)c2cc(C)oc2C)cc1 | 0.6 | 91.3* | 43.6 | 27.1 | 0.1 | -19.2
CCOC(=O)C(O)(CC(=O)Nc1ccc(Cl)cc1Cl)C(F)(F)F (centres undefined) | · | · | · | 8.2 | · | -6.1
C=CCSc1nnc(NC(=O)CSc2nc3ccccc3[nH]2)s1 | 0.1 | 61.6* | 87.0* | -4.3 | 0.4 | -2.5
CCc1nc(SCc2cc(Cl)ccc2OC)n[nH]1 | 0.5 | 94.5* | 52.5* | -7.4 | 0.1 | -4.7
COc1ccc(OCC(=O)N2CCN(c3nnc(-c4ccccc4)c4ccccc34)CC2)cc1 | 0.6 | 50.0* | 42.6 | -37.5 | 0.5 | 7.2
O=C1N2c3ccccc3CCc3cccc(c32)C1(O)C(F)(F)F (centres undefined) | 0.7 | 51.6* | 33.9 | 10.7 | 0.5 | -10.2
CCc1nc(N2CCN(C(=O)c3ccccc3)CC2)c(C#N)c2c1COC(C)(C)C2 | 0.2 | 75.1* | 77.1* | -7.8 | 0.2 | -4.8
COc1cccc(C2CC(c3ccc(Cl)cc3)n3nc(N)nc3N2)c1 (centres undefined) | 0.8 | 78.0* | 15.7 | 2.3 | 0.2 | -21.4
O=C(COC(=O)CCc1ccc(S(=O)(=O)N2CCCCC2)cc1)Nc1ccc2c(c1)OCO2 | 0.2 | 42.6 | 76.4* | · | 0.6 | ·
O=C(/C=C\Nc1ccc2c(c1)OCO2)c1ccccn1 | 0.7 | 57.1* | 31.0 | 7.1 | 0.4 | -11.6
Cc1ccc(OCCn2c(C)c(/C=N/n3cnnc3)c3ccccc32)cc1 | 0.1 | 85.9* | 89.2* | 22.0 | 0.1 | 3.5
COC(=O)Nc1cccn(Cc2c(Cl)cccc2Cl)c1=O | 2.5* | 86.8* | -145.2 | 4.6 | 0.1 | -9.4
COc1ccc(S(=O)(=O)N(C)CC(=O)N2CCC(C)CC2)cc1Cl | 2.5* | 6.7 | -154.9 | -7.2 | 0.9 | -11.0
CCn1ncc(/C=N/NC(=O)c2ccc3c(c2)OCO3)c1C | 1 | 24.7 | -3.9 | -17.6 | 0.8 | -7.0
O=C(c1ccc(Cl)c(Cl)c1)N(Cc1ccco1)c1ccc(O)cc1 | 0 | 99.0* | 98.3* | -12.4 | 0 | -3.5
SMILES | CYP2C9 act | CYP2C19 inhib | CYP2C9 inhib | PLK1 PBD inh | CYP2C19 act | PLK1 kinase inh
CCc1ccc(NC(=O)CSc2nc3n[nH]c(C)c3c(=N)n2-c2cccc(OC)c2)cc1 | · | · | · | -9.8 | · | -14.3
Cc1cc2ccccc2c(=O)n1CC(=O)N1CCN(c2cccc(Cl)c2)CC1 | 1.2 | -7.8 | -19.8 | 3.5 | 1.1 | -1.0
Cn1c(=O)c2c(nc(CN3CCN(C(=O)c4ccco4)CC3)n2CCc2ccccc2)n(C)c1=O | 0.9 | 2.5 | 8.9 | -12.1 | 1 | 3.7
O=C1c2cnc3nc(SCc4ccc(Cl)cc4)nn3c2CC2c3ccccc3CCN12 (centres undefined) | 0.5 | -3.8 | 50.6* | 12.6 | 1 | -8.9
Cc1cc(C)c(NC(=O)CSc2nnc(SCC(=O)Nc3c(C)cc(C)cc3C)n2N)c(C)c1 | 0.9 | 67.8* | 14.6 | -31.9 | 0.3 | -8.9
Cn1c(=O)c2c(nc(NCCCO)n2Cc2cccc(C(F)(F)F)c2)n(C)c1=O | 0.7 | 58.6* | 29.2 | -2.9 | 0.4 | -4.8
O=C(c1ccc(Cl)cc1)N1CCN(c2cc(=O)[nH]nc2-c2ccccc2)CC1 | 1 | -8.7 | 2.0 | 0.1 | 1.1 | 0.3
O=C(CN1C(=O)NC2(CCCc3ccccc32)C1=O)N1CCc2ccccc2C1 (centres undefined) | 0.4 | 53.6* | 59.0* | -9.9 | 0.5 | -5.0
CC(=O)N1CCc2cc(S(=O)(=O)CCC(=O)N3CCN(C(=O)c4ccco4)CC3)ccc21 | · | · | · | 8.1 | · | 0.1
COc1nc(C#N)nc(N(C)C)n1 | 1.1 | -6.7 | -7.8 | · | 1.1 | ·
COc1ccc2cc(CCNC(=O)C3CCCC3)c(=O)[nH]c2c1 | 1.1 | -6.2 | -8.2 | · | 1.1 | ·
COc1cccc(CNC(=O)C2CCN(S(=O)(=O)c3ccc4c(c3)CCC(=O)N4)CC2)c1 | 0.8 | -6.3 | 22.4 | 6.0 | 1.1 | -1.9
COc1cc(C(=O)Nc2nccs2)c(Br)c(OC)c1OC | 1 | 2.2 | 0.7 | -3.4 | 1 | -6.2
CC(C)C(=O)NC(=S)Nc1ccc(S(=O)(=O)N(C)Cc2ccccc2)cc1 | 0.4 | 40.3 | 55.1* | -14.0 | 0.6 | -1.1
CCn1nc(C)c(/C=N\NC(=O)c2ccc3c(c2)OCO3)c1C | 1 | 9.7 | 4.1 | -16.8 | 0.9 | -8.8
CCC(C)NC(=O)c1csc2c1CCCCC2 (centres undefined) | 1.6 | 14.2 | -58.9 | 2.1 | 0.9 | -9.9
CN(CCNC(=O)c1ccc(N2CCCC2=O)cc1)CCc1ccccc1 | · | · | · | 0.8 | · | -15.2
N#Cc1c(N)nc2c(c1-c1cccnc1)CCCCC2 | 1.4 | -6.5 | -42.9 | · | 1.1 | ·
O=C(C1CCN(S(=O)(=O)c2cnc[nH]2)CC1)N1CCN(c2ncccn2)CC1 | 1.2 | -16.8 | -16.5 | 2.2 | 1.2 | -12.5
CCCN(CCC)CCCNC(=O)C1c2cc(OC)c(OC)cc2C(=O)N(C)C1c1cccs1 (centres undefined) | 1 | 0.4 | -4.7 | -17.1 | 1 | 6.5
Cc1ccc2[nH]c(=O)c(CN(CCCO)S(=O)(=O)c3c(C)ccc4nsnc34)cc2c1 | 0.3 | 2.9 | 65.1* | 14.0 | 1 | 1.9

Screening data as filed in PubChem.
